# The panel holds about 83,000 compounds, 20% with a hit somewhere; the sample as a whole holds those more often.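 Note: values are percent growth. 100 is the growth of untreated cells, values between 100 and 0 indicate rising inhibition; between -100 and 0 indicates cell death.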 A number with no mark means an inactive call. Rule for the calls: active = growth percent below 10; inactive = the rest.
# Test system: HOP-62 NSCLC
# Assay: NCI-60 one-dose screen, 48 h (100 = growth as untreated, 0 = no growth, -100 = all killed)
# Conditions: 10 µM
row,SMILES,growth [%]
1,O=[N+]([O-])c1ccc(Sc2ccncn2)c([N+](=O)[O-])c1,92.4
2,COc1ccc(NC(=O)CCl)cc1,81.1
3,Cc1cc(=O)cc(C)n1-c1ccccc1,99.6
4,CC(=O)Oc1ccc(Br)cc1C(=O)O,86.9
5,CC1CCC(C(=O)O)N1 (stereo not drawn),93.9
6,O=C(CCNNC(=O)c1ccncc1)NCc1ccccc1,98.3
7,CCOC(=O)c1[nH]c(C)c(C(C)=O)c1C,89.7
8,CCOc1ccc(/C=C/C(=O)c2ccccc2)cc1,102
9,Cc1cc(C)c(N)c(S(=O)(=O)O)c1,91.8
10,CC(C)CCCC(=O)O,102
11,N#Cc1c(N)sc(=S)c2c1CCCC2,104
12,Cc1cccc(C(=O)N(C(C)C)C(C)C)c1,86.4
13,O=C(O)C(c1ccccc1)C(O)c1ccccc1 (stereo not drawn),101
14,S=C(Nc1ccccc1)N1CCCCC1,90.9
15,N=c1c(C(=O)OCc2ccccc2)ncc(CCl)n1O,95.7
16,O=C(c1ccc(O)cc1)c1ccc(O)cc1,97.8
17,O=C(CS)Nc1ccc2ccccc2c1,120
18,O=c1cc(-c2ccccc2)oc2c1ccc1ccccc12,99.5
19,O=c1cc2oc3cc(O)c(O)cc3c(-c3ccccc3O)c-2cc1O,63

row,SMILES,growth [%]
1,Nc1ccccc1C(=O)Nc1ccc(Cl)cc1Cl,86.6
2,O=C(c1ccc(Cl)cc1)c1ccccc1Cl,93.7
3,CNC(=S)NC(C)(C)C,101
4,CCCC(=O)Nc1ccc2c(c1)CN1C(=O)c3ccccc3C1=N2,104
5,c1ccc(/C(=N\N=C(/c2ccccc2)c2cccs2)c2cccs2)cc1,102
6,CCOC(=O)C1=C(C)NC(=O)NC1c1cccs1 (stereo not drawn),109
7,CC1(C)N=C(N)N=C(N)N1c1cccc(Br)c1,15.4
8,Oc1ccc(N=Nc2ccc(Br)cc2)c(O)c1,27.5
9,CN(C)CCC(=O)c1ccc(O)cc1,107
10,COc1nc(N)nc2c1ncn2C1OC(CO)CC1O (stereo not drawn),100
11,O=S(=O)(O)CC(O)CN1CCN(CCO)CC1 (stereo not drawn),110
12,O=[N+]([O-])c1ccc(-c2noc(-c3cccs3)n2)cc1,87.6
13,COc1cc2cc(OC(C)=O)c3cc4c(cc3c2c(OC)c1OC)OCO4,91.5
14,COC(=O)/C=C1\Sc2cc(F)ccc2NC1=O,96.5
15,CC(=O)c1ccc(C(C)(C)C)cc1,91.9
16,CCC(O)CC(CC)CO (stereo not drawn),108
17,O=[N+]([O-])c1ccc(/C=C/C=C/c2ccccc2)c(Cl)c1,105
18,Nc1ccc(CC(=O)O)c(N)c1,102
19,O=[N+]([O-])c1ccc(N=Nc2ccccc2)cc1,96.4

# Source: PubChem BioAssay (NCI)
